Results: PubChem BioAssay (NCATS)
Unmarked numbers belong to inactive results. Inconclusive results are not listed. Calls of active or inactive are those of the source. Unless noted, calls follow the shape of the dose curve; as a rule, active = well fitted curve in either direction with a large enough effect (not every such curve was filed as active); inconclusive = small, poorly fitted or top-dose-only effect, or another doubt; inactive = flat fitted curve, though single readings scatter.

Legend:
[1] = AP1 Signaling Pathway (AID 357); settings: ME-180 AP-1-bla reporter, EGF-induced, beta-lactamase ratio, 5 h; at 17.2 µM (top of the series) unless noted;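 also: ME-180 reporter cells stimulated with EGF at its EC50 level; % is scaled to controls: 0 for no effect and ±100 for the full control effect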
Method in brief: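 First, ME-180 AP-1-bla cells were cultured overnight at 37 °C in low-serum Opti-MEM. Next, titrated compounds with EC50 EGF were incubated 5 hours. Finally, CCF4 was added for 2.5 hours and the 460/530 nm ratio recorded.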

[2] = NFAT Signaling Pathway (AID 444); settings: Jurkat NFAT-bla M1, carbachol, beta-lactamase ratio, 5 h; at 17.2 µM (top of the series) unless noted;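 also: carbachol stimulus at about its EC50 of 1 µM final; % is scaled to controls: 0 for no effect and ±100 for the full control effect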
Method in brief: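 Read-out: CCF4 FRET ratio (460 nm/530 nm) after 1 h RT dye loading, used for %activity and AC50 from titration series. Cells: Jurkat NFAT-β-lactamase/M1 line, treated with compound plus 1 uM carbachol for 5 h, 37 °C.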

[3] = Stat Signaling Pathway (AID 446); settings: ME-180 SIE beta-lactamase reporter, IL-6 stimulated, 5 h; at 17.2 µM (top of the series) unless noted;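 also: ME-180 cervical cancer cells given 40 pM IL-6 alongside compound; SIE-controlled beta-lactamase reporter measured as 460/530 nm FRET emission ratio; % is scaled to controls: 0 for no effect and ±100 for the full control effect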
Method in brief: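 Overnight-plated ME-180 cells bearing a STAT Inducible Element beta-lactamase reporter; 5 h co-exposure to compound and 40 pM IL-6; values normalized to 300 pM IL-6 and 125 nM JAK inhibitor controls.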

[4] = molecular target: Glucocorticoid receptor (Homo sapiens) (UniProt P04150); experiment: GR-GFP Redistribution (AID 450;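 active = compounds whose dose series gives a full or clear partial fitted curve of increased nuclear translocation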; also: potency is read from the fitted curve at half-maximal effect)
[5] = qHTS Assay for Identification of Small Molecule Agonists for Hypoxia Response Element Signaling Pathway (AID 914; active = well fitted activation curve with a large enough effect in the signal ratio, with a control signal flat, not every such curve was filed as active; the % refers to the signal ratio; also: % of control where 0% means no effect); settings: ME-180 (cervical carcinoma) HRE-bla reporter, beta-lactamase ratio, CoCl2, 17 h; activation: stronger effect = higher value
Method in brief: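 Reporter activity (beta-lactamase, CCF4 460nm/530nm ratio) in HRE-bla ME-180 cells is recorded after 17 h compound exposure with EC50 CoCl2 at 37 degrees Celsius. AC50 values come from titration data.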

[6] = molecular target: Tyrosyl-DNA phosphodiesterase 1 (Homo sapiens) (UniProt Q9NUW8); experiment: Confirmation Assay for Inhibitors of Tyrosyl-DNA Phosphodiesterase (TDP1) (AID 489007; active = well fitted curve in the direction sought with a large enough effect; an effect the other way counts as inactive or inconclusive; also: potency is read from the fitted curve at half-maximal effect; nearly all actives have a fitted effect of over 40% in size); settings: recombinant human TDP1 enzymatic activity, dose-response
Method in brief: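 AlphaScreen read-out: streptavidin donor and anti-FITC acceptor beads (10 ug/ml) bind intact substrate, so Tdp1 removal of tyrosine-FITC lowers signal. Enzyme 1 nM, substrate 15 nM, 5 min reaction at room temperature after 15 min compound preincubation.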

[7] = molecular target: Mitogen-activated protein kinase 10 (Mus musculus) (UniProt Q61831); experiment: JNK3 AlphaScreen Assay (AID 530);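 also: kinase came from lysate of stimulated human HepG2 cells; signal reports phosphorylation of biotinylated GST-cJun 1-79 at Ser73 with 10 µM ATP; % is scaled to controls: 0 for no effect and ±100 for the full control effect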
Method in brief: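 Kinase buffer: 20 mM Tris-HCl pH 7.6, 10 mM MgCl2, 1 mM DTT, 0.1 mM Na3VO4, 0.01% Tween-20; ATP 10 uM. Substrate biotin-GST-cJun(1-79), enzyme from activated HepG2 lysates. Detection by Ser73 phospho-antibody AlphaScreen.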

[8] = molecular target: 3',5'-cyclic-AMP phosphodiesterase 4B (Homo sapiens) (UniProt Q07343); experiment: qHTS Assay for Inhibitors of PDE-IV (AID 607; active = well fitted activation curve with a large enough effect in the main read-out, with a control signal flat, not every such curve was filed as active; also: % of control where 0% means no effect)
Method in brief: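 Live HEK293 cells with a modified cyclic nucleotide-gated (CNG) channel report intracellular cAMP via membrane-potential dye fluorescence (ex 535/em 590 nm). Endogenous PDE-IV was targeted. Compounds were tested at up to 22.9 uM final; RO 20-1724 100 uM served as control.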

[9] = molecular target: Guanine nucleotide-binding protein G(i) subunit alpha-1 (Homo sapiens) (UniProt P63096); experiment: qHTS Assay for Inhibitors of RGS12 GoLoco Motif Activity (Green Fluorophore) (AID 879; active = well fitted curve in the direction sought with a large enough effect; an effect the other way counts as inactive or inconclusive;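 also: 0% = labeled peptide with Gαi1 and full inhibition = labeled peptide alone without protein; negative values mean loss of peptide binding seen as reduced polarization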)
Method in brief: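 A drop in FITC polarization marked displacement of the FITC-tagged RGS12 GoLoco peptide (10 nM) from Gαi1 (50 nM). Compounds were incubated 10 min at room temperature in Tris pH 7.5 buffer containing 150 mM NaCl, 0.1 mM GDP and 0.05% NP40; unlabeled peptide titration served as control.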

[10] = qHTS Assay for Identification of Small Molecule Agonists for Thrombopoietin (TPO) Signaling Pathway (AID 917; active = well fitted curve in the direction sought with a large enough effect; an effect the other way counts as inactive or inconclusive; also: % is scaled to controls: 0 for no effect and ±100 for the full control effect)
Method in brief: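 Quantitative HTS for pathway activators: compounds were pin-transferred onto IL-3-starved Ba/F3 cells expressing human TPO receptor, TPO was added at its EC50 (26 pM final), and after 24 hrs at 37 C reporter luciferase was measured.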

[11] = molecular target: Pyruvate kinase (Leishmania mexicana) (UniProt Q27686); experiment: qHTS Validation Assay for Inhibitors of Leishmania Mexicana Pyruvate Kinase (AID 945; active = well fitted curve in the direction sought with a large enough effect; an effect the other way counts as inactive or inconclusive;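 also: 0% = DMSO only neutral control wells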)
Method in brief: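 Mutant LmPYK (E451W), 0.2 nM, plus 0.5 mM PEP and 0.1 mM ADP in 50 mM imidazole pH 7.2 containing 0.01% Tween 20 and 0.05% BSA. Incubated 1 h at room temperature; luminescence via PKLight, normalized to DMSO.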

[12] = molecular target: Pyruvate kinase PKM (Homo sapiens) (UniProt P14618); experiment: qHTS Assay for Activators of Human Muscle Pyruvate Kinase (AID 954; active = well fitted curve in the direction sought with a large enough effect, not every such curve was filed as active;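 also: 0% = uninhibited enzyme and -100% = no enzyme or full thiadiazolimine inhibition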)
Method in brief: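 Screening used highly purified human pyruvate kinase M2 under submaximal activity, with PEP at its Km and ADP below Km. After an hour at room temperature, ATP was read by luciferase luminescence.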

[13] = molecular target: Alpha-galactosidase A (Homo sapiens) (UniProt P06280); experiment: Counterscreen for Glucocerebrosidase Inhibitors: qHTS Assay for Human alpha-Galactosidase at pH 4.5 (AID 992; active = well fitted curve in the direction sought with a large enough effect; an effect the other way counts as inactive or inconclusive; also: 0% is about no effect)
Method in brief: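 Each compound is preincubated briefly with 2 nM enzyme before substrate addition (80 uM); plates then sit 20 min at ambient temperature, are quenched with 1M NaOH/1M glycine, and read fluorometrically.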

[14] = molecular target: alpha-glucosidase (Oryza sativa, rice) (UniProt Q653V4); experiment: Counterscreen for Glucocerebrosidase Inhibitors: qHTS Assay for Rice alpha-Glucosidase at pH 5.0 (AID 997; active = well fitted curve in the direction sought with a large enough effect; an effect the other way counts as inactive or inconclusive;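 also: 0% = full activity with enzyme and -100% = basal without enzyme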)
Method in brief: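 Endpoint fluorogenic assay at pH 5.0: compounds (0.7 nM to 77 uM) titrated against 4 nM rice enzyme and 400 uM 4-MU-alpha-glucoside for 20 min at room temperature; NaOH/glycine stop, read ex 365/em 440 nm, Hill-fitted AC50.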

[15] = molecular target: Glucocorticoid receptor (Homo sapiens) (UniProt P04150); experiment: GR-EFC Redistribution (AID 451; calls by dose curve; also: potency is read from the fitted curve at half-maximal effect); settings: CHO-K1 GR-EFC translocation, beta-gal luminescence, 2 h
Method in brief: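 Translocation of GR-ED fusion to nuclear EA restores b-gal, read by luminescence after 1 h room-temperature detection. Engineered CHO-K1 biosensor cells, 1,000/well, exposed 2 h at 37 C to titrations up to 46 uM final.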

Sequence of Glucocorticoid receptor (Homo sapiens) (P04150 whole entry, looked up, the tested form may be a part): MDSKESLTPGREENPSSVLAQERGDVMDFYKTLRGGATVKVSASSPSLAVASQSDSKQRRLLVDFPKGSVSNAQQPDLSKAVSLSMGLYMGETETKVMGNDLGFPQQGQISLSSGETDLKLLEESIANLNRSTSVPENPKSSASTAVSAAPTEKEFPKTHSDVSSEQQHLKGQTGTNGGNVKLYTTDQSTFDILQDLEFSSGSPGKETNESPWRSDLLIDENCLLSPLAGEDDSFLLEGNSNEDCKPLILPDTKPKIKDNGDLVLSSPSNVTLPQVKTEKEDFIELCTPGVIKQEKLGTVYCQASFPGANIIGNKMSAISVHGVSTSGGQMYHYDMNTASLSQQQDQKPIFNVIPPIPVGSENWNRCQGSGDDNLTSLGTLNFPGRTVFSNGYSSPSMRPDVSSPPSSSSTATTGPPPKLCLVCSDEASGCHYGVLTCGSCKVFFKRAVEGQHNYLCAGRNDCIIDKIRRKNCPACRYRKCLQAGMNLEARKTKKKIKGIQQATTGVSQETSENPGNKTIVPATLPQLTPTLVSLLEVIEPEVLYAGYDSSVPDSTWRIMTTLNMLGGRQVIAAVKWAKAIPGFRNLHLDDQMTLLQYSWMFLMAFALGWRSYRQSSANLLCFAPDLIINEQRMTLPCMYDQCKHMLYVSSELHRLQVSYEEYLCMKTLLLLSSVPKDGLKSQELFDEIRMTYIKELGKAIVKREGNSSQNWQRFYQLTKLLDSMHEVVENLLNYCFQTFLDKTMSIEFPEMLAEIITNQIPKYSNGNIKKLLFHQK
Sequence of Pyruvate kinase PKM (Homo sapiens) (P14618 whole entry, looked up): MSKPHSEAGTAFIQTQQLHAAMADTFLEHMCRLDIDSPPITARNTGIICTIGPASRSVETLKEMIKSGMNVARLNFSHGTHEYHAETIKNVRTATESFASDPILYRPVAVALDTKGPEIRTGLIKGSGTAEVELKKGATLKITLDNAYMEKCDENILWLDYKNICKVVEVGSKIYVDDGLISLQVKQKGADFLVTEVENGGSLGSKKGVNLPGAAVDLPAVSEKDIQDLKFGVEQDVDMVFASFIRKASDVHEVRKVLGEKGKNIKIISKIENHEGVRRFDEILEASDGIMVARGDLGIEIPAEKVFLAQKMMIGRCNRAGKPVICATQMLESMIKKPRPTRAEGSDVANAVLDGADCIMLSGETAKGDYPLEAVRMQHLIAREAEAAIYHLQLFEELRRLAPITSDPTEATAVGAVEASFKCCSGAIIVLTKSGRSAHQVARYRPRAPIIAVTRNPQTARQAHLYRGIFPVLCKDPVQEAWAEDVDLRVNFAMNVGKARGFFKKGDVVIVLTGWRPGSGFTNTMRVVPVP
Sequence of Pyruvate kinase (Leishmania mexicana) (Q27686 2-499 E452W): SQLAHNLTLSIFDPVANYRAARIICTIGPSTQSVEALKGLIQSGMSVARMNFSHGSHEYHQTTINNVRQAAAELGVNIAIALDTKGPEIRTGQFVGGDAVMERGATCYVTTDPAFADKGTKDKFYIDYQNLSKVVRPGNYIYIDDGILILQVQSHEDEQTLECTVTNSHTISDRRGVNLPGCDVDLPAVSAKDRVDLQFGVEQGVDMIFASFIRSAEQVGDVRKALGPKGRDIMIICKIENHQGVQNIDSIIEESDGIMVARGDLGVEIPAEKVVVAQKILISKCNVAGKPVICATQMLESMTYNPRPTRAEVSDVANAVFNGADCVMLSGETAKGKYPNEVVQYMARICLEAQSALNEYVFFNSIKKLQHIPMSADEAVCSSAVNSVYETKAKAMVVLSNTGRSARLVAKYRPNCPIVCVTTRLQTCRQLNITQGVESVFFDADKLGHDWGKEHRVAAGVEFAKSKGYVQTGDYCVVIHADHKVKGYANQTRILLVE
Sequence of 3',5'-cyclic-AMP phosphodiesterase 4B (Homo sapiens) (Q07343 whole entry, looked up): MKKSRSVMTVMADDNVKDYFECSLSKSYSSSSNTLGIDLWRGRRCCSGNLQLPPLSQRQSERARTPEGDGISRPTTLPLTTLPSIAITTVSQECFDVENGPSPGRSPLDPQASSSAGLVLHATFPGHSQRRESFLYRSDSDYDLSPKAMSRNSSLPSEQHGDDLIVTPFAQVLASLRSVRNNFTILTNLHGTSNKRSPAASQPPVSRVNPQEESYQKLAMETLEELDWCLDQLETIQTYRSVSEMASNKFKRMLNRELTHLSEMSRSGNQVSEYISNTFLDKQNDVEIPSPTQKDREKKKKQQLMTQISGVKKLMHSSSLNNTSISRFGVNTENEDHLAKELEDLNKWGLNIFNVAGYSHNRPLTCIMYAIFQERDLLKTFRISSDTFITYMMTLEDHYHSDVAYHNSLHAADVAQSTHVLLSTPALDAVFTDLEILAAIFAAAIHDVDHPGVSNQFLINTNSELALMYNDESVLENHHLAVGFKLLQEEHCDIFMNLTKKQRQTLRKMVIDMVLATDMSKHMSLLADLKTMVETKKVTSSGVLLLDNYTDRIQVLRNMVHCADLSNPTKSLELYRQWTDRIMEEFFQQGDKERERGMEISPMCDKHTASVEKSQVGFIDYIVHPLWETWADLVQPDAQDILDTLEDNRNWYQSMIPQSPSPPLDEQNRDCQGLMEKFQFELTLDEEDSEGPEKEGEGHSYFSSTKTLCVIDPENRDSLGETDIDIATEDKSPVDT
Sequence of Guanine nucleotide-binding protein G(i) subunit alpha-1 (Homo sapiens) (P63096 whole entry, looked up): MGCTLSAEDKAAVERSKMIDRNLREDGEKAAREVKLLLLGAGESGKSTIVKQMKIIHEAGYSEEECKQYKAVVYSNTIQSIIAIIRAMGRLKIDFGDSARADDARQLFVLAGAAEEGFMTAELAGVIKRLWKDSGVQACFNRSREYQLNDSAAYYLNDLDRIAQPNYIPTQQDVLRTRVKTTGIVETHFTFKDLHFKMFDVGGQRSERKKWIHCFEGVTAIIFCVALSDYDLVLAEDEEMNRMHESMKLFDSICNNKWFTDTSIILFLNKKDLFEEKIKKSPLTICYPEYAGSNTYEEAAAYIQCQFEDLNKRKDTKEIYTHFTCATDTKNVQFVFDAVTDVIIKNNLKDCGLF
Sequence of Alpha-galactosidase A (Homo sapiens) (P06280 whole entry, looked up): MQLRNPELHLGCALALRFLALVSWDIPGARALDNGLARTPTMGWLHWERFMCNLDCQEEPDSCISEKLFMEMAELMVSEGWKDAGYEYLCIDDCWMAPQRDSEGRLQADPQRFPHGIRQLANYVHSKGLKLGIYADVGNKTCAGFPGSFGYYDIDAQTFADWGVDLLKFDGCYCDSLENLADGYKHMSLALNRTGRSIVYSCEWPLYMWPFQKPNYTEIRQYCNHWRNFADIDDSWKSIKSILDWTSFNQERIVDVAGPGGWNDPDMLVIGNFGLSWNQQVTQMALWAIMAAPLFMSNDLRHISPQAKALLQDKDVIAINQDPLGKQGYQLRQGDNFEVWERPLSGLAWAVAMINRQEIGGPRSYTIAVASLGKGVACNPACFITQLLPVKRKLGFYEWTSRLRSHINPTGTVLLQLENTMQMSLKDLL
Sequence of Tyrosyl-DNA phosphodiesterase 1 (Homo sapiens) (Q9NUW8 whole entry, looked up): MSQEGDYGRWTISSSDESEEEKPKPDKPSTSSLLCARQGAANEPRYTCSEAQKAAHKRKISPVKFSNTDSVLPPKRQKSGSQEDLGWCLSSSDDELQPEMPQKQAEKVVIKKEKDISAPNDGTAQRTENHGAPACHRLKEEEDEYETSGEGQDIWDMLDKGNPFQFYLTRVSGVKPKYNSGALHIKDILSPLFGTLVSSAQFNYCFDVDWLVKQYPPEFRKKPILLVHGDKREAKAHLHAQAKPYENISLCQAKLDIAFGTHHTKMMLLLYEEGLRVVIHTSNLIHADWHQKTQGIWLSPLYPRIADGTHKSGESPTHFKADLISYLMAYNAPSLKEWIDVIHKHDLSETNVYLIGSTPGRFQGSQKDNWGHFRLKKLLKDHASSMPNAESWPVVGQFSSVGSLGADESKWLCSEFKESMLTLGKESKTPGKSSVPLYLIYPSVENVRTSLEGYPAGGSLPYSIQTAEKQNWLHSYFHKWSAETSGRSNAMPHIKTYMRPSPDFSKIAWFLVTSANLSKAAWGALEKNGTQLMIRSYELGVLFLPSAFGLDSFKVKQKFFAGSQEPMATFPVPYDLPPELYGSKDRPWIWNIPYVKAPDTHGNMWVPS

C=CCc1cccc(/C=N/c2ncn[nH]2)c1O
activity change, negative = inhibition [1]: -5.91% | activity change, negative = inhibition [2]: -19.8% | activity, negative = inhibition [3]: 5.03% | Potency [4]: > 20.6 µM | activation [5]: 26.2%

N#Cc1c(NC(=O)CCC(=O)O)sc2c1CCCC2
activity change, negative = inhibition [1]: -1.32% | activity change, negative = inhibition [2]: -1.33% | activity, negative = inhibition [3]: -10% | Potency [4]: > 20.6 µM | activation [5]: -23.4%

Cc1ccc(C)n1Cc1ccc(C(=O)O)cc1
activity change, negative = inhibition [1]: 2.78% | activity change, negative = inhibition [2]: -7.86% | activity, negative = inhibition [3]: 6% | Potency [4]: > 20.6 µM | Potency [6]: 1.41 µM (active)

Cc1cc(Cl)ccc1OCC(=O)OC(C)C(=O)N(C)C (centres undefined)
activity change, negative = inhibition [1]: 3.68% | activity change, negative = inhibition [2]: 17.7% | activity, negative = inhibition [3]: -3.58% | Potency [4]: > 20.6 µM | activation [5]: -0.0413%

CCSC(SCC)[C@H](O)[C@@H](O)[C@H](O)[C@H](O)CO
activity change, negative = inhibition [1]: -0.356% | activity change, negative = inhibition [2]: 8.22% | activity, negative = inhibition [3]: 10.1% | Potency [4]: > 20.6 µM | activation [5]: 9.48%

CC(=O)[C@@]1(O)CC[C@@H]2[C@@H]3CCC4=CC(=O)CC[C@@]4(C)[C@H]3CC[C@]21C
activity change, negative = inhibition [1]: 4.89% [at 38 µM] | activity change, negative = inhibition [2]: -13.4% [at 38 µM] | activity, negative = inhibition [3]: -11.8% [at 38 µM] | Potency [4]: 0.162 µM (active) | Potency [7]: inactive | Potency [8]: inactive | outcome [9]: inactive | Potency [10]: inactive | Potency [11]: inactive | outcome [12]: inactive | outcome [13]: inactive | outcome [14]: inactive

CC(=O)S[C@@H]1CC2=CC(=O)CC[C@@]2(C)[C@H]2CC[C@]3(C)[C@H](CC[C@@]34CCC(=O)O4)[C@H]12
activity change, negative = inhibition [1]: 19.8% [at 38 µM] | activity change, negative = inhibition [2]: -10% [at 38 µM] | activity, negative = inhibition [3]: -9.34% [at 38 µM] | Potency [4]: 1.4 µM (active) | Potency [15]: > 46 µM | Potency [8]: inactive | outcome [9]: inactive | Potency [10]: inactive | Potency [11]: inactive | outcome [12]: inactive | outcome [13]: inactive | outcome [14]: inactive

Cc1cccc(N2CC(=O)N(c3cccc(C)c3)CC2=O)c1
activity change, negative = inhibition [1]: 5.22% | activity change, negative = inhibition [2]: 5.99% | activity, negative = inhibition [3]: 0.983% | Potency [4]: > 20.6 µM | activation [5]: 1.3%

O=C1C2ON(c3ccccc3)C(c3cccnc3)C2C(=O)N1Cc1ccccc1 (centres undefined)
activity change, negative = inhibition [1]: -15.2% | activity change, negative = inhibition [2]: -1.42% | activity, negative = inhibition [3]: -8.95% | Potency [4]: > 20.6 µM | activation [5]: 1.83%
